Source: PubChem BioAssay (NCI)
Where “and” joins values, the source holds several entries; their conditions need not be identical. Equal values may be shown once. The panel holds about 83,000 compounds, 20% with a hit somewhere; the sample as a whole holds those more often.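 A percent growth of 40 corresponds to 60% growth inhibition; 0 means no net growth; -100 means all cells died. Active threshold: below 10.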 Calls of active or inactive are those of the source.

The compounds below were run on MDA-MB-468 breast (assay: NCI-60 one-dose screen, 48 h (100 = growth as untreated, 0 = no growth, -100 = all killed)). Details: 10 µM unless noted.

Row | SMILES | growth
1 | O=C(CNc1ccc2c(c1)C(=O)c1ccccc1C2=O)Nc1ccc2c(c1)C(=O)c1ccccc1C2=O | -87.4% (active)
2 | COC(=O)C1CCCN1C(=O)[C@@H]1CCCN1C(=O)[C@H](Cc1c[nH]c2ccccc12)NC(=S)Nc1cc(C(F)(F)F)cc(C(F)(F)F)c1 (some centres undefined) | 44.3% (inactive)
3 | CC(C)(O)Cn1cc(-c2ccc3nc(OC4CC4)ccc3c2)c2c(N)ncnc21 | 89.1% (inactive) and 50.9% (inactive)
4 | c1ccc(Cn2nc3c(c2-c2ccccc2)-c2oncc2CC3)cc1 | 101% (inactive)
5 | OC(c1ccccc1)c1nnc(SCc2ccccc2)n1Cc1ccccc1 (centres undefined) | 88.5% (inactive)
6 | C1CCC(C(CC2CCCCN2)C2CCCCC2)CC1 (centres undefined) | -90.1% (active)
7 | CCN(CC)CCCNC(=O)c1c2c(n3ccccc13)C(=O)c1ncccc1C2=O | -70.1% (active)
8 | COCCn1cc(-c2nc(-c3c[nH]c4ncccc34)cs2)c2ccccc21 | -7.09% (active)
9 | CC(=O)OC[C@H]1OC(Sc2sc(C(=O)c3ccc(Cl)cc3)c(N)c2-c2nc3ccccc3s2)[C@H](OC(C)=O)[C@@H](OC(C)=O)[C@@H]1OC(C)=O (some centres undefined) | 112% (inactive)
10 | Cn1c(=O)n(C)c2cc(CNCCNc3ccnc4cc(Cl)ccc34)ccc21 | 59.4% (inactive)
11 | NC1=NN(c2ccccc2)C(=O)/C1=C/c1ccc(Cl)cc1 | 114% (inactive)
12 | Cc1[nH]nc2ccc(-c3nc4cnc(N5CCN(C)CC5)cn4c3Nc3ccc(F)cc3Br)cc12 | 56.2% (inactive)
13 | Cc1ccc(N(C(=O)CCc2c[nH]c3ccccc23)[C@H](C(=O)Nc2ccc(Cl)cc2)c2cccc([N+](=O)[O-])c2)cc1 | 91.3% (inactive)
14 | CCOC(=O)c1c(C(F)(F)F)n([O-])c2ccc(OC)cc2[n+]1=O | -22.2% (active)
15 | CCCCCCCCn1ccc2cc(NC(=O)Cn3cc(CN4CCC(C)CC4)nn3)ccc21 | -52.9% (active)
16 | Cn1c(NCCc2ccc(O)c(O)c2)nc2c1c(=O)n(Cc1ccc(Cl)c(Cl)c1)c(=O)n2C | 49.4% (inactive)
17 | CCCCCCCCC1OC1CCCCCCCC(=O)O (centres undefined) | 89.9% (inactive)
18 | COc1cccc(N2CCN(c3ncnc4c3[nH]c3ccc(F)cc34)C[C@H]2C)c1 | 27.5% (inactive)
19 | CCCCNC(=O)Oc1ccc(/C(=C(/C)Cc2ccc(OC)cc2)c2ccc(OCCN3CCCCC3)cc2)cc1 | 60.1% (inactive)
20 | Cc1ccc(Nc2c(C(N)=O)cnc3ccc(S(=O)(=O)Nc4cc(C)on4)cc23)cc1 | 92.4% (inactive)

Row | SMILES | growth
21 | Cc1ccccc1CNC(=O)C1CN(c2ccc(Cl)cc2)N(c2ccc(Cl)cc2)C1=O (centres undefined) | 83.2% (inactive)
22 | Cc1ccccc1NC(=O)N/C(N)=N/c1nc(C)c(C)s1 | -7.08% (active)
23 | O=C(N/N=C\c1c(O)ccc2ccccc12)C1CC1 | 11.8% (inactive)
24 | Cc1ccc(NCSc2ccc(Cl)cc2)cc1 | -0.979% (active) and 43.6% (inactive)
25 | O=C(CSc1nnc(-c2ccc(Cl)cc2)o1)Nc1ccc(C(=O)/C=C/c2ccccc2)cc1 | 98.7% (inactive)
26 | Cc1ccc(NC(=S)N/C=C(\c2ccccc2)S(=O)Cc2ccccc2)c(C)c1 (centres undefined) | 100% (inactive)
27 | Cc1ccccc1COc1ccc(-c2onc(C)c2-c2ccc(Cl)cc2)cc1 | 36.1% (inactive)
28 | Cn1cc(-c2csc(-c3c[nH]c4ccccc34)n2)c2ccnc(Cl)c21 | -9.03% (active)
29 | Cc1ccc(N=C2CSc3nnc(-c4csc5c4CCCC5)n3N2)cc1 | 17% (inactive)
30 | C#C[C@]1(O)CC[C@H]2[C@@H]3CC=C4c5sc(Nc6cc(OC)ccc6OC)nc5CC[C@]4(C)[C@H]3CC[C@@]21C | 9.15% (active)
31 | O=C(/C=C/c1cccc(F)c1)c1cccc(OCCCCOc2cccc(C(=O)/C=C/c3cccc(F)c3)c2)c1 | 87.2% (inactive)
32 | O=C(c1ccccc1)C1(Br)CCCCC1 | 90.3% (inactive)
33 | CC(=O)n1nc(C(=O)OC(C)(C)C)c2cc(F)c(F)cc21 | 97.4% (inactive)
34 | N#Cc1c(N2CCOCC2)nc2sc3cc(Cl)ccc3n2c1=N | 15.8% (inactive)
35 | O=C1[C@H]2Cc3c([nH]c4ccccc34)[C@@H](c3c(Cl)cccc3Cl)N2C(=O)CN1C1CCN(Cc2ccccc2)CC1 | 97.7% (inactive)
36 | O=C1OCC2=C1C(c1cccc(Cl)c1)c1cc3c(cc1N2CCO)OCCO3 (centres undefined) | 9.02% (active)
37 | COc1ccc(-c2cc(-c3cccs3)n(N=O)c(=O)c2C#N)cc1 | 99.5% (inactive)
38 | CC(C)CCSc1nc(N)nc2nc[nH]c12 | 103% (inactive)
39 | Nc1cc(O)cc2cccnc12 | 109% (inactive)
